Screens from PubChem BioAssay.
This is a sample that favours compounds with a hit; in the whole collection about 9.3% have one here.
FLuc modulator – qHTS profiling assay for firefly luciferase inhibitor/activator using purifed enzyme and Km concentrations of substrates (counterscreen for miR-21 project); Luciferin 4-monooxygenase (Photinus pyralis), P08659; purified FLuc, Km substrates, luminescence inhibition; Potency, µM (top dose mostly 57.5 µM), for inactives: at the highest dose activity change, negative = inhibition, usual class: inhibitors; 6.9% of 360,000 active;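 note: plate controls were vehicle for no effect and reference inhibitor for full effect; nearly all actives have a fitted effect of over 55% in size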
Target sequence (P08659 whole entry, looked up): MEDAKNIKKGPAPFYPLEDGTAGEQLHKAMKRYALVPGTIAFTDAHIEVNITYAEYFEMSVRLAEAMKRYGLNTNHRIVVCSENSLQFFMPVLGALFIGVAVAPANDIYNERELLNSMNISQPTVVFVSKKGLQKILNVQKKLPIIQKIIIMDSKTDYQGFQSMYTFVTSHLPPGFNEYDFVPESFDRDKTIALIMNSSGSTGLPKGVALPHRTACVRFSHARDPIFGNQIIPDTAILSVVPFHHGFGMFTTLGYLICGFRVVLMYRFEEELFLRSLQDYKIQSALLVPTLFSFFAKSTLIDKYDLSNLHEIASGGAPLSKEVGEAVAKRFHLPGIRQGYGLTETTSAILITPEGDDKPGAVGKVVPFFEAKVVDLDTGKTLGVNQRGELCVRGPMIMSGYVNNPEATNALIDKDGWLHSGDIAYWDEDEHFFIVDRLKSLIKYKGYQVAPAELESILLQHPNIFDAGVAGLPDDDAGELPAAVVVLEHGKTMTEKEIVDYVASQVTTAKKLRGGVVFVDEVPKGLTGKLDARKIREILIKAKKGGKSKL
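Purified P. pyralis luciferase (10nM final) with 10uM D-luciferin and 10uM ATP (Km levels) in 50mM Tris acetate pH 7.5, 10mM Mg acetate, 0.01% Tween-20, 0.05% BSA; qHTS 6-point titration, ~60 µM downward; luminescence read.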
Rab9 prom act – qHTS Assay for Rab9 Promoter Activators; Potency, µM (titrated, usually from 9.22 µM), inactives show at the highest dose activation, negative = inhibition, actives largely listed as activators; Huh7 Rab9 promoter-luciferase reporter, luminescence, 24 h; 2.8% of 320,000 active; note: % of control where 0% means no effect; nearly all actives have a fitted effect of over 60% in size
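Luminescence read-out: Huh7 cells stably expressing Rab9-luciferase, treated 24 h with compound at 37 °C, then lysed with luciferase reagent for 10 min at ambient before reading.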
SMN2 splice up – qHTS Assay for Enhancers of SMN2 Splice Variant Expression; 2.8% of 210,000 active; HEK293 SMN2-luciferase splicing reporter, luminescence, 30-36 h; AID 1458, 2008; Potency, µM (top dose mostly 46.1 µM), without a hit: top-dose activity change, positive = activation, hits mostly activators; note: % of control where 0% means no effect; nearly all actives have a fitted effect of over 55% in size
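qHTS luciferase splicing reporter: luminescence rises when SMN2 exon 7 is included in transfected HEK293 cells. Compound exposure lasted 30-36 h at 37C, with 4.5 mM final sodium butyrate as control, followed by a ONE-Glo read.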
ELG1 repair inh – qHTS screen for small molecules that inhibit ELG1-dependent DNA repair in human embryonic kidney (HEK293T) cells expressing luciferase-tagged ELG1; HEK293T ELG1-luciferase reporter, luminescence, 16 h; DNA damage induced by 5-fluorouridine; Potency, µM (highest dose often 46.1 µM), inactives show top-dose activity change, negative = inhibition, most hits filed as inhibitors; 2.3% of 330,000 active; AID 504467, 2011; note: % is set by controls: 0 for no effect and ±100 for the full control effect; nearly all actives have a fitted effect of over 55% in size
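In this reporter screen, reduction of luminescence relative to DMSO vehicle indicated activity. Compounds and 5-fluorouridine were added together to 2,000 cells per well, incubated for 16 hr at 37 °C, then developed with ONE-Glo.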
NPC1 prom act – qHTS Assay for NPC1 Promoter Activators. Huh7 NPC1 promoter luciferase reporter, 24 h. Potency, µM (highest dose often 9.22 µM), for the others: at the top dose activation, most hits filed as activators. 2.4% of 320,000 active; note: % of control where 0% means no effect; nearly all actives have a fitted effect of over 60% in size
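Huh7 cells stably carrying NPC1 promoter–luciferase, plated in Opti-MEM with 10% FBS for 2 h, were exposed to compound in DMSO for 24 h at 37 °C; luciferase reagent was added for 10 min and luminescence read.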
ELG1 genotox – qHTS screen for small molecules that induce genotoxicity in human embryonic kidney (HEK293T) cells expressing luciferase-tagged ELG1; HEK293T ELG1-luciferase reporter, luminescence, 16 h; 1.3% of 330,000 active; Potency, µM (top dose mostly 46 µM), without a hit: at the top dose activity change, positive = activation, most hits filed as activators; AID 504466, 2011; note: % of control where 0% means no effect; nearly all actives have a fitted effect of over 60% in size
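Screening used a luciferase reporter fused to human ELG1 in HEK293T cells. Luminescence was read on a CCD plate imager after 16 hr exposure and 30 min ONE-Glo incubation.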
* marks the source's active call; other numbers are inactive results; ? = inconclusive; . = not tested or not shown; ! = a repeat was not active; [ ] = remark or other dose. Calls come from the whole dose curve; as a rule, active = well fitted curve in the direction sought with a large enough effect; inconclusive = small, poorly fitted or top-dose-only effect, or another doubt; inactive = no such curve, though single readings can be large; an effect the other way counts as inactive or inconclusive. Potency is the fitted concentration of half-maximal effect.

SMILES | FLuc modulator | Rab9 prom act | SMN2 splice up | ELG1 repair inh | NPC1 prom act | ELG1 genotox
O=C(C[N+]12CCC(CC1)C(CO)C2)c1ccc([N+](=O)[O-])cc1 (configuration not stated) | -1% | -8% | -17% | 9.2µM* | -1% | -8%
CCN(CC)C(=O)c1ccc(NC(=O)c2ccc(-c3nn(C)c(=O)c4ccccc34)cc2)cc1 | -9% | 2% | -4% | -11% | -1% | 0%
Cc1nc2ccc(NC(=O)C3COc4ccccc4O3)cc2s1 (configuration not stated) | 12µM* | ? | . | ? | ? | ?
Nc1ccc(Oc2cccc(Oc3ccc(N)cc3)c2)cc1 | 19µM* | -13% | -50% | 0% | -21% | -12%
Nc1c(C(=O)Nc2cccc(Br)c2)sc2nc3c(cc12)N1CCC3CC1 | 12µM* | . | -31% | . | . | .
COC(=O)[C@@H]1C[C@H]1[C@@H](NP(=O)(c1ccccc1)c1ccccc1)c1ccccc1 | 4% | -3% | 10µM* | ? | -3% | 18µM*
O=C1NC(=O)N(Cc2ccc(F)cc2)C(=O)/C1=C\c1ccc(N2CCCC2)cc1 | ? | 2% | . | -12% | -4% | 11%
COc1ccc(N=Nc2c(O)[nH]c(=S)[nH]c2=O)cc1 | 6µM* | 1.8µM* | 18µM* | ? | 1.6µM* | ?
CCCCCCOc1ccc(CN2CCN(CC)CC2)cc1 | 9.5µM* | 2.8µM* | -29% | ? | 4µM* | 3.7µM*
S=C=Nc1cccc2ccccc12 | . | . | 2% | . | . | .
Nc1nc(SCc2ccc(Cl)cc2Cl)n[nH]1 | ? | 21% | ? | ? | 20% | 21µM*
CNC(=O)c1cccn(Cc2cc(C(F)(F)F)cc(C(F)(F)F)c2)c1=O | -5% | -11% | -68% | 6.5µM* | -8% | 1%
Cc1ccnc(SCc2nc3ccccc3s2)n1 | 6.7µM* | 3.5µM* | 11µM* | ? | ? | 9.2µM*
COc1ccc(C(=O)Nc2sc3c(c2C(=O)O)CC(C)(C)OC3)cc1 | 17µM* | -8% | -36% | -11% | -1% | -7%
CCc1ccc2nc(N3CCC(C(=O)N4CCC5(CC4)OCCO5)CC3)sc2c1 | 9.5µM* | 12% | -83% | ? | 0% | ?
Nc1c(C(=O)Nc2ccc(Cl)cc2)sc2nc3c(cc12)N1CCC3CC1 | -15% | . | -5% | . | . | .
CC(C)(C)OC(=O)N1CC(O)CC1C(=O)OCC(=O)c1ccc(-c2ccccc2)cc1 (configuration not stated) | -3% | -3% | -43% | -11% | -2% | -1%
COc1cc(/C=C2/C(=O)NC(=O)N(c3ccccc3)C2=O)ccc1O | ? | -2% | -11% | -9% | -2% | 1%
CC(n1cc(C[C@H](N)C(=O)O)c2ccccc21)n1cc(C[C@H](N)C(=O)O)c2ccccc21 | . | . | -8% | . | . | .
CCCCCCOC(=O)c1ccccc1N | 17µM* | -4% | 22% | ? | 1% | ?
COc1cc(CCN)c(OC)c(OC)c1 | . | . | -1%[9.22 µM] | . | . | .
CCC(Oc1ccc(Cl)cc1)C(=O)OC1CC2CCC(C1)N2C (configuration not stated) | . | . | -17% | . | . | .
CCN(CC)S(=O)(=O)c1ccc(NN=C(C#N)C#N)cc1 | ? | -7% | . | ? | 1% | -20%
Cc1ccc(C(C)(C)NC(=O)C2CCC(=O)N(C3CCCCCC3)C2)cc1 (configuration not stated) | 15µM* | 3.2µM* | . | ? | ? | ?
Nc1nc(N)c(Cn2ccnc2)c(=O)[nH]1 | . | . | -3%[9.22 µM] | . | . | .
SMILES | FLuc modulator | Rab9 prom act | SMN2 splice up | ELG1 repair inh | NPC1 prom act | ELG1 genotox
CC[C@@]1(O)C(=O)OCc2c1cc1n(c2=O)Cc2cc3c(O)cccc3nc2-1 | . | . | -34% | . | . | .
COc1ccc(N=Cc2c(O)n(C)c(=O)n(C)c2=O)cc1 | 13µM* | 3% | . | -6% | 4% | 13%
O=[As](O)(O)c1ccc(N=Nc2ccc(O)cc2)cc1 | 13µM* | -2% | -1%[9.22 µM] | 2% | 0% | 2%
Cn1c(=O)c2[nH]cnc2n(C)c1=O.[CH2-][C@H](Cc1cccc2cc(C(=O)O)c(=O)oc12)OC.[Hg].[OH-] | . | . | -6%[9.22 µM] | . | . | .
CCC(=NCCc1c[nH]c2ccccc12)c1c(O)n(C)c(=O)n(C)c1=O | -2% | -17% | -74% | 16µM* | -8% | -10%
COc1cc2[nH]c(=O)n(Cc3ccc(C(=O)NC4CCCC4)cc3)c(=O)c2cc1OC | 7% | -1% | -3% | 15% | -1% | ?
CC(=O)OC1C[C@H](O[C@@H]2C(O)C[C@H](O[C@@H]3C(O)C[C@@H](OC4CC[C@]5(C)C(CCC6C5CC(O)[C@@]5(C)C(C7=CC(=O)OC7)CC[C@@]65O)C4)OC3C)OC2C)O[C@H](C)[C@H]1O[C@H]1OC(CO)C(O)C(O)C1O (some centres not stated) | . | . | -71% | . | . | .
O=C(N/N=C/c1c(O)n(C2CCCCC2)c(=S)[nH]c1=O)c1ccccc1 | -13% | -1% | . | ? | -1% | ?
C/C=C1\C[N@@+]2(C)CC[C@@]34C(=C(C=O)[C@H]1C[C@H]32)Nc1ccccc14 | . | . | -2%[20.6 µM] | . | . | .
CC(C)(C)c1ccc(C(=O)Nc2ccc3nc(SCC(=O)N4CCCC4)sc3c2)cc1 | 7.6µM* | . | . | . | . | .
Cn1ncnc2c(=O)n(C)c(=O)nc1-2 | -4% | -57% | -11% | 6.5µM* | -55% | -17%
CCN1C[C@]2(C)CC[C@H](OC)[C@@]34[C@H]1C1(OCO[C@@]15C[C@H](OC)C1C[C@]3(O)C5[C@H]1OC)[C@@H](O)[C@H]24 | . | . | -7% | . | . | .
CC1CC(OP(O)(=S)c2ccc(N(C)C)cc2NC(=O)c2cccs2)CC(C)(C)C1 (configuration not stated) | 11µM* | -25% | 43% | -14% | -3% | -7%
C[C@@H](Cc1ccc(Cl)cc1Cl)NO | . | . | -8%[9.22 µM] | . | . | .
Cc1ccc(-c2nn(C)c(=O)c3ccccc23)cc1CNC(=O)/C=C/c1ccccc1 | ? | 10% | -20% | 16µM* | -6% | -6%
O=C(Cn1cnc2ccccc2c1=O)NCC(=O)N1CCC2(CC1)OCCO2 | 2% | -2% | 21% | 1% | 0% | 0%
